Experimental findings from PubChem BioAssay (NCATS) are described below.

Structures are written as SMILES. Several values for one entry are separate records, joined by “and”; a condition that tells them apart may be missing. Identical values can stand only once. Inconclusive results are not listed. A number with no mark means an inactive call. Activity calls are given as the source filed them. The call rests on the fitted dose curve; in most records, active means well fitted inhibition curve with a large enough effect; inconclusive means small, poorly fitted or top-dose-only effect; inactive means flat fitted curve, though single readings scatter.

Common to all, as to assay: Cytotoxic Profiling of Annotated Libraries Using Quantitative High-Throughput Screening (AID 1296008); further: nearly all actives have a fitted effect of over 60% in size
Common to all, as to conditions: Five cell lines viability, CellTiter-Glo ATP luminescence, 48-72 h; max response: stronger effect = lower value

Assay [1] deals with CRL-7250. The procedure, abridged: (§1)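 Compounds were pin-transferred onto cells and incubated 48 or 72 hr at 37 degree Celsius, 95% humidity. CellTiter-Glo was added, plates sat 10 min at room temperature, then ATP-coupled luminescence was imaged as the viability read-out.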
For assay [2], the system named is HEK293. Put shortly:
as §1

Assay [3] has as its system HaCat. The procedure, abridged: as §1
For assay [4], the system named is KB-3-1. Put shortly: as §1
Assay [5] concerns NIH3T3. The procedure, abridged: as §1
On the % scale 0 is the no-effect control and ±100 the full control effect; potency means the concentration at half of the fitted maximal effect.

Take `CC(C)N1[N]C(=C2C=c3cc(O)ccc3=N2)c2c(N)ncnc21`: the Potency is 0.0418 µM (active) in assay [1]; 469 nM (active) in assay [2]; 11800 nM (active) in assay [3]; 1180 nM (active) in assay [4]; 0.526 µM (active) in assay [5].
As to `C=C1CCC2[C@](C)(CO)C(O)CC[C@]2(C)C1CC=C1C(=O)OCC1O` (stereo not given in full), the max response was -1.23% in assay [1]; -3.28% in assay [2]; -3.92% in assay [3]; 8.99% in assay [4]; 3.77% in assay [5].
On to `C[C@@H](Oc1ccc2[nH]nc(C=Cc3cnn(CCO)c3)c2c1)c1c(Cl)cncc1Cl`, for which the Potency in assay [1] was 11.8 µM (active); in assay [2] it was 13200 nM (active); in assay [3], 3320 nM (active); in assay [4] it was 418 nM (active); in assay [5], 3.72 µM (active).
For the compound `COc1ccc(C(C)=O)c(O)c1`, the max response in assay [1] is -6.37%; in assay [2], 0.614%; in assay [3], -4.96%; in assay [4], 4.34%; in assay [5], 2.86%.
As for `CC(C)(C)[N+]([O-])=Cc1ccc(S(=O)(=O)O)cc1S(=O)(=O)O`, the max response was 1.88% in assay [1]; -0.289% in assay [2]; -17.9% in assay [3]; 9.38% in assay [4]; 0.254% in assay [5].
With `CC(=O)[C@]1(O)Cc2c(O)c3c(c(O)c2[C@@H](O[C@H]2C[C@H](N)[C@@H](O)[C@H](C)O2)C1)C(=O)c1ccccc1C3=O`, the Potency in assay [1] is 1.48 µM (active); in assay [2], 132 nM (active); in assay [3] it was 743 nM (active); in assay [4], 469 nM (active); in assay [5], 0.264 µM (active).
On the same counts, the results for `CC(C=CC(=O)NO)=C[C@@H](C)C(=O)c1ccc(N(C)C)cc1` are 5.26 µM (active), 1050 nM (active), 2960 nM (active), 1180 nM (active) and 1.48 µM (active).
On the same counts, the results for `C[C@H](NCc1ccc2c(c1)nc(NC(=O)c1ccc(-c3cn[nH]c3)s1)n2CCc1ccccc1)C(C)(C)C` are 1.87 µM (active), 935 nM (active), 2960 nM (active), 1050 nM (active) and 2.64 µM (active).
On to `COC1=C(OC)C(=O)C(CC=C(C)CCC=C(C)CCC=C(C)CCC=C(C)CCC=C(C)CCC=C(C)CCC=C(C)CCC=C(C)CCC=C(C)CCC=C(C)C)=C(C)C1=O`, for which, in assay [1], the result was inactive. Besides, the max response in assay [2] was -5.18%; in assay [3], -8.05%; in assay [4], -1.17%; in assay [5] it was 4.96%.
With `FC(F)c1nc2ccccc2n1-c1nc(N2CCOCC2)nc(N2CCOCC2)n1`, the Potency was 590 nM (active) and 1.16 µM (active) in assay [1]; 1460 nM (active) in assay [2]; 3260 nM (active) in assay [3]; 2590 nM (active) in assay [4]; 662 nM (active) and 1.64 µM (active) in assay [5].
Consider `O=c1ccn([C@@H]2O[C@H](CO)[C@H](O)[C@@H]2F)c(=O)[nH]1`, for which the max response in assay [1] was -4.58%; in assay [2], -5.58%; in assay [3], 4.18%; in assay [4], 5.55%; in assay [5], 2.94%.
In the case of `COc1cc([C@@H]2c3cc4c(cc3[C@@H](O[C@@H]3O[C@@H]5CO[C@@H](c6cccs6)O[C@@H]5[C@H](O)[C@@H]3O)[C@H]3COC(=O)[C@H]23)OCO4)cc(OC)c1O`, the Potency in assay [1] was 16.6 µM (active); in assay [2] it was 148 nM (active); in assay [3], 590 nM (active); in assay [4], 743 nM (active); in assay [5] it was 0.132 µM (active).
As for `CN(C)c1ccc(C(=O)NCCCCCCC(=O)NO)cc1`, the Potency in assay [1] was 2.64 µM (active); in assay [2] it was 1870 nM (active); in assay [3], 4690 nM (active); in assay [4] it was 2350 nM (active); in assay [5] it was 3.72 µM (active).
In the case of `COc1cccc2c1C(=O)c1c(O)c3c(c(O)c1C2=O)C[C@@](O)(C(C)=O)C[C@H]3O[C@H]1C[C@H](N)[C@H](O)[C@H](C)O1`, the Potency in assay [1] was 0.132 µM (active); in assay [2], 66.2 nM (active); in assay [3], 418 nM (active); in assay [4] it was 235 nM (active); in assay [5], 0.209 µM (active).
Turning to `O=C(O)C=Cc1ccc(Cn2ccnc2)cc1`, the max response in assay [1] is 3.43%; in assay [2], -2.77%; in assay [3], -0.523%; in assay [5], -0.597%. In addition, the compound was called inactive in assay [4].
On to `O=c1[nH]c(=O)n([C@H]2C[C@@H](O)[C@@H](CO)O2)cc1C=CBr`, for which the values for the max response in assay [1], in assay [2] and in assay [3] were -10.9%, -1.26% and -10.4%, respectively. The call in assay [4] and in assay [5] was inactive.
With `CC(=O)O[C@H]1C[C@@H]2CC[C@H]3[C@H]4C[C@H]([N+]5(C)CCCCC5)[C@@H](OC(C)=O)[C@@]4(C)CC[C@@H]3[C@@]2(C)C[C@H]1N1CCCCC1`, the max response in assay [1] is -4.19%; in assay [2], 2.19%; in assay [3], -11.8%; in assay [4] it was 2.79%; in assay [5] it was 4.95%.
Regarding `CC(C)N(CC[C@H](c1ccccc1)c1cc(CO)ccc1O)C(C)C`, the compound was called inactive in assay [1], in assay [4] and in assay [5]. For the same compound, the values for the max response in assay [2] and in assay [3] were 0.962% and -1.81%, respectively.
On to `CO[C@@H]1[C@@H](O)[C@H](O)[C@@H](n2c3c(Cl)cccc3c3c4c(c5c6cccc(Cl)c6[nH]c5c32)C(=O)NC4=O)O[C@@H]1CO`, for which the Potency was 3.72 µM (active) in assay [1]; 662 nM (active) in assay [2]; 3320 nM (active) in assay [3]; 2960 nM (active) in assay [4]; 1.66 µM (active) in assay [5].
